Common to all, as to experiment: NCI-60 one-dose screen, 48 h (100 = growth as untreated, 0 = no growth, -100 = all killed)
One assay has as its system NCI-H23 lung. To be noted: 10 µM unless noted.
A further assay has as its system NCI-H226 lung. The conditions noted are these: 10 µM unless noted.
The subject of a further assay is NCI-H460 lung. The conditions noted are these: 10 µM unless noted.
For the next assay, the system named is A549/ATCC NSCLC. The conditions noted are these: 10 µM unless noted.
Another assay has as its system 786-0 renal. To be noted: 10 µM unless noted.
For a further assay, the system named is NCI-H322M lung. The conditions noted are these: 10 µM unless noted.
For another assay, the system named is HOP-62 NSCLC. To be noted: 10 µM unless noted.
The test system of the next assay is HOP-92 NSCLC. The conditions noted are these: 10 µM.
Another assay deals with NCI-H522 lung. The conditions noted are these: 10 µM.
A further assay deals with COLO 205 colon. The conditions noted are these: 10 µM unless noted.

Several values for one entry are separate records, joined by “and”; a condition that tells them apart may be missing. Identical values can stand only once. This is part of a sample that, as a whole, favours compounds with a hit. Of some 83,000 tested, about 20% had one in any assay.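 Treatment: one concentration, 48 hours, 96-well format. Scoring: percent growth, with anything below 10 considered active.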 Activity calls are given as the source filed them.

As to `Cl`, the growth was 97.5% (inactive) in the assay on NCI-H23 lung; 105% (inactive) with NCI-H226 lung; 107% (inactive) in the assay on NCI-H460 lung; 103% (inactive) in the assay on A549/ATCC NSCLC; 104% (inactive) in the assay on 786-0 renal.
As to `CN1CNC(=O)NC1`, the growth in the assay with NCI-H23 lung is 106% (inactive) and 99.9% (inactive); in the assay on NCI-H226 lung it was 98.4% (inactive) and 86.1% (inactive); in the assay with NCI-H322M lung, 120% (inactive) and 92.3% (inactive); with HOP-62 NSCLC, 108% (inactive) and 103% (inactive); with NCI-H460 lung, 103% (inactive) and 108% (inactive); in the assay on HOP-92 NSCLC it was 94.1% (inactive) and 95.6% (inactive). Besides, the growth is 91.2% (inactive) and 90% (inactive) in the assay with NCI-H522 lung; 110% (inactive) and 93.8% (inactive) in the assay with A549/ATCC NSCLC; 108% (inactive) and 112% (inactive) in the assay with 786-0 renal; 110% (inactive) and 121% (inactive) in the assay on COLO 205 colon.
`Cc1cc(-c2cc(C)c(O)c(C)c2)cc(C)c1O`: the growth is 96.2% (inactive) in the assay on NCI-H226 lung; 93.7% (inactive) in the assay on NCI-H322M lung; 73.9% (inactive) in the assay on HOP-62 NSCLC; 77.1% (inactive) in the assay with HOP-92 NSCLC; 63.3% (inactive) with NCI-H522 lung; 90.2% (inactive) in the assay on A549/ATCC NSCLC.
For the compound `CCN(CCNS(C)(=O)=O)c1ccc(N)c(C)c1`, the growth with NCI-H226 lung is 92.9% (inactive) and 82.7% (inactive); in the assay with NCI-H322M lung it was 95.1% (inactive) and 120% (inactive); in the assay with HOP-62 NSCLC, 106% (inactive) and 111% (inactive); in the assay with HOP-92 NSCLC it was 84.4% (inactive); in the assay on NCI-H522 lung it was -70.5% (active); in the assay with 786-0 renal it was 89% (inactive) and 95.7% (inactive). Further, the growth with COLO 205 colon was 69.6% (inactive) and 107% (inactive).
Take `CCCCCCCCCCNC(=O)CI`: the growth in the assay on NCI-H226 lung was 76.7% (inactive); in the assay with NCI-H322M lung, 96.8% (inactive); in the assay on HOP-62 NSCLC, -20.8% (active); with NCI-H460 lung it was 101% (inactive); with HOP-92 NSCLC, -79% (active); in the assay with A549/ATCC NSCLC it was 95.1% (inactive). In addition, in the assay on 786-0 renal, the growth was -81.2% (active).
Consider `CCCCOC(=O)/C=C\C(=O)NC(N)=O`, for which the growth in the assay with NCI-H226 lung was 96.6% (inactive); in the assay on NCI-H322M lung, 96.4% (inactive); in the assay with HOP-62 NSCLC, 95.1% (inactive); with NCI-H460 lung, 101% (inactive); in the assay on NCI-H522 lung, -30.6% (active); in the assay with A549/ATCC NSCLC, 95.8% (inactive). Besides, the growth in the assay on 786-0 renal was 97.4% (inactive); with COLO 205 colon, 87.7% (inactive).
Regarding `c1ccc(-c2nc3ccccc3s2)cc1`, the growth in the assay on NCI-H322M lung is 81.1% (inactive); in the assay on HOP-62 NSCLC it was 76.3% (inactive); in the assay with NCI-H460 lung, 97.5% (inactive); in the assay with HOP-92 NSCLC, 82.4% (inactive); in the assay with 786-0 renal it was 105% (inactive).
`OCCN1CCCCCCC1`: the growth with NCI-H226 lung was 93.8% (inactive); with NCI-H322M lung, 101% (inactive); with HOP-62 NSCLC, 99.5% (inactive); with HOP-92 NSCLC, 68% (inactive); in the assay with 786-0 renal, 101% (inactive).
As to `O=C(O)/C=C\C(=O)Nc1cccc2ccccc12`, the growth was 90.6% (inactive) and 107% (inactive) in the assay on NCI-H226 lung; 105% (inactive) and 117% (inactive) in the assay with NCI-H322M lung; 96% (inactive) and 104% (inactive) in the assay on HOP-62 NSCLC; 101% (inactive) and 111% (inactive) in the assay with NCI-H460 lung; 115% (inactive) in the assay with HOP-92 NSCLC; 79.3% (inactive) and 100% (inactive) with NCI-H522 lung. The growth with 786-0 renal is 113% (inactive) and 111% (inactive); in the assay on COLO 205 colon, 95.4% (inactive) and 108% (inactive).
As for `COc1ccc(C(=O)CC(c2ccccc2)C(C#N)c2ccccc2)cc1` (configuration not stated), the growth in the assay with NCI-H226 lung is 81.1% (inactive); in the assay with NCI-H322M lung, 103% (inactive); with HOP-62 NSCLC, 98.3% (inactive); in the assay on HOP-92 NSCLC, 67.8% (inactive); in the assay on NCI-H522 lung, 69.5% (inactive); in the assay on 786-0 renal, 90% (inactive). For the same compound, the growth in the assay with COLO 205 colon was 110% (inactive).
On to `Cn1cnc([N+](=O)[O-])c1Sc1ncn[nH]1`, for which the growth in the assay with NCI-H226 lung was 102% (inactive); with NCI-H322M lung it was 101% (inactive); in the assay with HOP-62 NSCLC, 96.9% (inactive); in the assay on HOP-92 NSCLC, 101% (inactive); with NCI-H522 lung, 82.9% (inactive); in the assay with 786-0 renal it was 102% (inactive).
Turning to `CCCCOc1ccc(Nc2cc(Cl)ccc2C(=O)O)cn1`, the growth in the assay with NCI-H226 lung was 109% (inactive) and 97.5% (inactive); with NCI-H322M lung, 110% (inactive) and 105% (inactive); in the assay on HOP-62 NSCLC, 88.4% (inactive) and 90% (inactive); in the assay with HOP-92 NSCLC, 74.8% (inactive); with NCI-H522 lung, 46.4% (inactive) and 98.2% (inactive); in the assay with A549/ATCC NSCLC, 96.5% (inactive) and 98.1% (inactive). The growth is 92% (inactive) in the assay on 786-0 renal; 119% (inactive) and 103% (inactive) with COLO 205 colon.
`Nc1ncnc2c1ncn2C1OC(COP(=O)(O)O)C(O)C1O` (configuration not stated): the growth in the assay on NCI-H226 lung is 113% (inactive); in the assay with HOP-62 NSCLC, 115% (inactive); with HOP-92 NSCLC, 103% (inactive); with NCI-H522 lung, 114% (inactive); with 786-0 renal, 105% (inactive).
